Measured values reported in PubChem BioAssay (EPA / NIEHS).
Several values for one entry are separate records, joined by “and”; a condition that tells them apart may be missing. Equal values may be shown once. Results filed as inconclusive are left out. A structure can be active in one record and inactive in another. Activity calls are given as the source filed them. The calls were made as follows, unless noted: active = hit-call score of the fitted dose curve at least 0.9, where 1 is the maximum; inconclusive = response in the unintended direction; inactive = score below 0.9.

Molecular target: X-box-binding protein 1 (Homo sapiens) (UniProt P17861)
Sequence (P17861 whole entry, looked up): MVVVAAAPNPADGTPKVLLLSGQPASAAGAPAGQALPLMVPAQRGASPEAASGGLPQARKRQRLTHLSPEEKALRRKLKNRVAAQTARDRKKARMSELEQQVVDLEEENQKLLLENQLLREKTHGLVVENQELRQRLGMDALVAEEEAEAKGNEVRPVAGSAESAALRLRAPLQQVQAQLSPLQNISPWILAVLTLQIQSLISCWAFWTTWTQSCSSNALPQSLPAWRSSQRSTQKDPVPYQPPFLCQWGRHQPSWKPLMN
Experiment: ATG_Xbp1_CIS: Attagene CIS-FACTORIAL HepG2 Assay for human X-box Binding Protein 1 (XBP1) (AID 2282972; active = hit-call score of the fitted dose curve at least 0.9, where 1 is the maximum; inactive = score below 0.9)
Conditions: HepG2 XBP1 cis-element reporter, Attagene multiplex; actives raise or lower the signal
In short: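 Human hepatoma HepG2, cis-element reporter system, 24 h treatment; mRNA quantified by RT-PCR/CE fluorescence; fit relative to DMSO.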
In the case of `CCCN(CCC)C(=O)SCC`, the outcome is reported as “inactive”. In the case of `S=C(S)NCCNC(=S)S.[Mn+2].[S-]C([S-])=NCCN=C([S-])[S-].[Zn+2]`, the outcome is reported as “inactive”. For `OB(O)O`, the outcome was “inactive”. For `O=C(c1ccc(O)cc1O)c1ccc(O)cc1O`, the outcome was “inactive”. In the case of `CC(=O)S[C@@H]1CC2=CC(=O)CC[C@]2(C)[C@H]2CC[C@@]3(C)[C@@H](CC[C@@]34CCC(=O)O4)[C@H]12`, the AC50 is reported as 38.7 µM (active) and 21.9 µM (active) and 4.9 µM (active) and the outcome is reported as “inactive”. With `C#C[C@]1(O)CC[C@H]2[C@@H]3CCC4=CC(=O)CC[C@@H]4[C@H]3CC[C@@]21CC` the outcome was “inactive”. For `CCCCC(CC)CN1C(=O)C2C3C=CC(C3)C2C1=O` (configuration not stated), the outcome was “inactive”. In the case of `CCCCOC(=O)C(C)Oc1ccc(Oc2ccc(C(F)(F)F)cn2)cc1` (configuration not stated), the outcome is reported as “inactive”. For `CCCOC(=O)c1ccc(C(=O)OCCC)nc1`, the outcome was “inactive”. With `O=C(c1ccccc1)C1CCCCC1` the outcome was “inactive”. For `COc1c(Cl)ccc(Cl)c1C(=O)O`, the outcome was “inactive”. For `CCSC(=O)N(CC(C)C)CC(C)C`, the outcome was “inactive”.

Tested on: not listed separately
Experiment: ATG_M_19_TRANS: Attagene TRANS-FACTORIAL HepG2 Assay for M19 Transcription Factor (Internal Marker) (AID 2282974)
Conditions: HepG2 Attagene TRANS-FACTORIAL M19 internal marker reporter
In short: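 Reporter mRNA induction was measured in transfected HepG2 cells 24 h after dosing. Endpoint fitted upward relative to DMSO and serves as a background control within the multiplexed TRANS panel.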
In the case of `C[C@]12CC[C@@H]3c4ccc(O)cc4C[C@@H](CCCCCCCCCS(=O)CCCC(F)(F)C(F)(F)F)[C@H]3[C@@H]1CC[C@@H]2O` (some centres not stated), the outcome is reported as “inactive”. With `COC(=O)c1cccc(C)c1S(=O)(=O)NC(=O)Nc1nc(OCC(F)(F)F)nc(N(C)C)n1` the outcome was “inactive”. In the case of `CC1(C)C(C=C(Cl)Cl)C1C(=O)OCc1cccc(Oc2ccccc2)c1` (configuration not stated), the outcome is reported as “inactive”. In the case of `CCC(C)OC(=O)N1CCCCC1CCO` (configuration not stated), the outcome is reported as “inactive”. With `CCC(O)=C1C(=O)CC(C(=O)O)CC1=O` (configuration not stated) the outcome was “inactive”. With `CCOC(=O)c1ccc(O)cc1` the outcome was “inactive”. For `O=C(O)C1(C(=O)Nc2ccc(Cl)cc2Cl)CC1`, the outcome was “inactive”. With `CC(C)(c1ccc(O)cc1)c1ccc(O)cc1` the outcome was “inactive”. In the case of `CCCCOC(=O)[C@@H](C)Oc1ccc(Oc2ccc(C(F)(F)F)cn2)cc1`, the outcome is reported as “inactive”. For `COC(=O)c1ccccc1S(=O)(=O)NC(=O)Nc1nc(OC(F)F)cc(OC(F)F)n1`, the outcome was “inactive”. In the case of `CC(C)CCCCCCc1ccc(O)cc1`, the outcome is reported as “inactive”. In the case of `CCOC(=O)NCCOc1ccc(Oc2ccccc2)cc1`, the outcome is reported as “inactive”. In the case of `O=C(O)c1ccccc1`, the outcome is reported as “inactive”. In the case of `CCN(Cc1c(F)cccc1Cl)c1c([N+](=O)[O-])cc(C(F)(F)F)cc1[N+](=O)[O-]`, the outcome is reported as “inactive”. For `CCCN(CCC)C(=O)SCC`, the outcome was “inactive”. In the case of `S=C(S)NCCNC(=S)S.[Mn+2].[S-]C([S-])=NCCN=C([S-])[S-].[Zn+2]`, the outcome is reported as “inactive”. For `OB(O)O`, the outcome was “inactive”. In the case of `O=C(c1ccc(O)cc1O)c1ccc(O)cc1O`, the outcome is reported as “inactive”. With `CC(=O)S[C@@H]1CC2=CC(=O)CC[C@]2(C)[C@H]2CC[C@@]3(C)[C@@H](CC[C@@]34CCC(=O)O4)[C@H]12` the outcome was “inactive”. With `C#C[C@]1(O)CC[C@H]2[C@@H]3CCC4=CC(=O)CC[C@@H]4[C@H]3CC[C@@]21CC` the outcome was “inactive”. For `CCCCC(CC)CN1C(=O)C2C3C=CC(C3)C2C1=O` (configuration not stated), the outcome was “inactive”. In the case of `CCCCOC(=O)C(C)Oc1ccc(Oc2ccc(C(F)(F)F)cn2)cc1` (configuration not stated), the outcome is reported as “inactive”. With `O=C(c1ccccc1)C1CCCCC1` the outcome was “inactive”. With `COc1c(Cl)ccc(Cl)c1C(=O)O` the outcome was “inactive”.
